The record followed here is PubChem BioAssay (Tox21).

Where “and” joins values, the source holds several entries; their conditions need not be identical. Identical values can stand only once. Results filed as inconclusive are left out. Where a structure was tested more than once in an assay, its records may differ in their call. Calls of active or inactive are those of the source. Calls follow the shape of the dose curve; as a rule, active = well fitted curve in the direction sought with a large enough effect in the repeat runs; inconclusive = weak or mixed curves; inactive = no such curve, though single readings can be large; an effect the other way counts as inactive or inconclusive.

Experiment [1] in a line: Caspase-3/7 induction in HepG2 cells by small molecules, qHTS assay (AID 1346978). Also: nearly all actives have a fitted effect of over 15% in size. Also: potency is read from the fitted curve at half-maximal effect. A digest of the protocol:
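Wild-type HepG2 cells, 2,000/well, settled 5 hr at 37 C and 5% CO2, then compound-treated for 17 hr; caspase-3/7 activity read by luminescent Caspase-Glo 3/7 after 30 min at room temperature.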
In general terms: Quantitative high-throughput screening tests each substance at several concentrations.

Experiment [2] is described as follows: Caspase-3/7 induction in CHO-K1 cells by small molecules, qHTS cell viability counter screen (AID 1346979). Also: nearly all actives have a fitted effect of over 35% in size. Also: potency is read from the fitted curve at half-maximal effect. A digest of the protocol: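 Cells (CHO-K1, wild type) are plated at 1,500 per well and incubated 5hr. Test compounds in DMSO are then pinned in, followed by 16hr at 37C and 5% CO2. Viability is read by CellTiter-Fluor fluorescence after 1hr.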
Experiment [3] in a line: Caspase-3/7 induction in CHO-K1 cells by small molecules, qHTS assay (AID 1346980). Also: nearly all actives have a fitted effect of over 15% in size. A digest of the protocol: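 Wild-type CHO-K1 cells exposed to compounds for 17hr at 37 C, 5% CO2. Caspase-3/7 activity then measured by Caspase-Glo 3/7 luminescence after 30min at room temperature.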
Experiment [4] deals with Nuclear receptor subfamily 1 group I member 2 (Homo sapiens) (UniProt O75469). Put plainly: Human pregnane X receptor (PXR) small molecule agonists, qHTS assay (AID 1346982). Also: nearly all actives have a fitted effect of over 35% in size. Also: potency is read from the fitted curve at half-maximal effect. Put shortly:
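We seeded PXR-Luc HepG2 cells in assay medium containing 5% charcoal-stripped FBS, added compounds 5 hr later, incubated 24 hr, and read luminescence with ONE-Glo reagent.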

The target of experiment [5] is Cytochrome P450 2D6 (Homo sapiens) (UniProt P10635). Put plainly: Cytochrome P450 Family 2 Subfamily D Member 6 (CYP2D6) small molecule antagonists: luciferase reporter qHTS assay (AID 1671196). Also: nearly all actives have a fitted effect of over 50% in size. Also: potency is read from the fitted curve at half-maximal effect. Put shortly: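 Luminescence (RLU), read 20 min after detection reagent, indicated CYP2D6 conversion of proluciferin to luciferin during a 1 h NADPH-dependent reaction at room temperature.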
On the technique in general: A reporter such as luciferase makes a cellular process visible.

Experiment [6] deals with Cytochrome P450 2C19 (Homo sapiens) (UniProt P33261). Put plainly: Cytochrome P450 Family 2 Subfamily C Member 19 (CYP2C19) small molecule antagonists: luciferase reporter qHTS assay (AID 1671197). Also: nearly all actives have a fitted effect of over 65% in size. Also: potency is read from the fitted curve at half-maximal effect. Put shortly: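 Relative luminescence units recorded 20 min after the detection reagent stopped a 1 h, 37C CYP2C19 reaction on proluciferin substrate, which was started by NADPH regeneration following 10 min room-temperature compound preincubation; ketoconazole positive control.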

For experiment [7], the target named is Cytochrome P450 2C9 (Homo sapiens) (UniProt P11712). Put plainly: Cytochrome P450 Family 2 Subfamily C Member 9 (CYP2C9) small molecule antagonists: luciferase reporter qHTS assay (AID 1671198). Also: nearly all actives have a fitted effect of over 50% in size. Also: potency is read from the fitted curve at half-maximal effect. A digest of the protocol:
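P450-Glo proluciferin substrate with CYP2C9 enzyme; 10 min RT preincubation, then NADPH regeneration 1 h at 37C; luciferin detection reagent 20 min RT, luminescence in relative luminescence units.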

For experiment [8], the target named is Cytochrome P450 1A2 (Homo sapiens) (UniProt P05177). Nature of the experiment: Cytochrome P450 Family 1 Subfamily A Member 2 (CYP1A2) small molecule antagonists: luciferase reporter qHTS assay (AID 1671199). Also: nearly all actives have a fitted effect of over 50% in size. Also: potency is read from the fitted curve at half-maximal effect. A digest of the protocol:
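CYP1A2 turnover of a luminogenic substrate was quantified after 1 h with NADPH regeneration at room temperature. Furafylline served as positive control.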

Experiment [9] addresses Voltage-gated inwardly rectifying potassium channel KCNH2 (Homo sapiens) (UniProt Q12809). Put plainly: Human Ether-a-go-go-Related Gene (hERG) channel small molecule antagonists: fluorescence cell-based qHTS assay (AID 1671200). Also: nearly all actives have a fitted effect of over 50% in size. Also: potency is read from the fitted curve at half-maximal effect. Put shortly: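 Channel function was assessed by thallium flux. Cells seeded the previous day and kept at 37 C took up FluxOR II dye over 1 h in the dark at room temperature, then sat another 10 min before stimulation.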

The target in experiment [10] is Cytochrome P450 3A4 (Homo sapiens) (UniProt P08684). Put plainly: Cytochrome P450 Family 3 Subfamily A Member 4 (CYP3A4) small molecule antagonists: luciferase reporter qHTS assay (AID 1671201). Also: nearly all actives have a fitted effect of over 50% in size. Also: potency is read from the fitted curve at half-maximal effect. A digest of the protocol:
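Compounds in DMSO were pin-transferred onto CYP3A4 enzyme-substrate mix and held 10 min at room temperature. NADPH regenerating solution started the reaction for 1 h; luciferin detection reagent stopped it, and luminescence was read after 20 min.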

Experiment [11] is described as follows: Caspase-3/7 induction in HepG2 cells by small molecules, qHTS cell viability counter screen (AID 1346981). Also: nearly all actives have a fitted effect of over 30% in size. Also: potency is read from the fitted curve at half-maximal effect. Put shortly: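 Multiplexed with the caspase-3/7 assay: HepG2 cells, 16 hr compound treatment, CellTiter-Fluor viability detection by fluorescence.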
Experiment [12] has as its target Nuclear receptor subfamily 1 group I member 2 (Rattus norvegicus) (UniProt Q9R1A7). Nature of the experiment: Rat pregnane X receptor (rPXR) activation by small molecules, qHTS assay (AID 1346983). Also: nearly all actives have a fitted effect of over 20% in size. The following applies: rPXR luciferase reporter cells, One-Glo luminescence, 24 h; stronger effect = higher value. A digest of the protocol: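 Cell-based rPXR activation assay: rPXR cells, 2,000 per well, rested 5hr at 37 C, then exposed to compounds in DMSO for 24 hr at 37 C. Luciferase activity read by One-Glo luminescence after 30 min at room temperature.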

Experiment [13] addresses Nuclear receptor subfamily 1 group I member 2 (Homo sapiens) (UniProt O75469). Nature of the experiment: CYP3A4 induction through human pregnane X receptor (PXR) by small molecules, qHTS assay (AID 1346984). Also: nearly all actives have a fitted effect of over 40% in size. Also: potency is read from the fitted curve at half-maximal effect. A digest of the protocol: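 qHTS, concentration-response format: HepG2 DPX-2 line, PXR/CYP3A4-luc. Exposure 24 h, 37C. Substrate Luciferin-IPA 3uM final, 3 h. Detection One-Glo, 30 min RT.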

The target is the same in experiment [14]. Nature of the experiment: Human pregnane X receptor (PXR) activation by small molecules, qHTS assay (AID 1346985). Also: nearly all actives have a fitted effect of over 40% in size. Also: potency is read from the fitted curve at half-maximal effect. A digest of the protocol:
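DPX-2 cells (HepG2 co-transfected with a PXR response element and a CYP3A4-promoter luciferase construct) were seeded at 2,000 per well, rested 5 hr at 37C, then exposed to DMSO-dissolved compounds for 24 hr. Activation was read as luciferase luminescence.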
% is scaled to controls: 0 for no effect and ±100 for the full control effect.

Cytochrome P450 2D6 (Homo sapiens), sequence (P10635 whole entry, looked up): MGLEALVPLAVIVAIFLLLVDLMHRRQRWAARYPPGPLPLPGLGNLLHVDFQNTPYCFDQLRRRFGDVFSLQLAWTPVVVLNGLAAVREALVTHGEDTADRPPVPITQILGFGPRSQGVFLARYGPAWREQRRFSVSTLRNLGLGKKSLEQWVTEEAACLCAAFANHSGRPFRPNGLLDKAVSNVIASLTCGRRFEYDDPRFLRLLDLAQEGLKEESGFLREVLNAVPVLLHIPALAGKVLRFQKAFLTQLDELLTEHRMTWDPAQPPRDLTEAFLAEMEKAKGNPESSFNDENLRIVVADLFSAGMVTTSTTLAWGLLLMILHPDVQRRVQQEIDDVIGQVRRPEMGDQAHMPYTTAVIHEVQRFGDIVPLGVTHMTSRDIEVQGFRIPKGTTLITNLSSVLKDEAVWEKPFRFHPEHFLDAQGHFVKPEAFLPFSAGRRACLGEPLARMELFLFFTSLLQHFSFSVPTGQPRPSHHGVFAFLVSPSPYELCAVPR
Voltage-gated inwardly rectifying potassium channel KCNH2 (Homo sapiens), sequence (Q12809 whole entry, looked up): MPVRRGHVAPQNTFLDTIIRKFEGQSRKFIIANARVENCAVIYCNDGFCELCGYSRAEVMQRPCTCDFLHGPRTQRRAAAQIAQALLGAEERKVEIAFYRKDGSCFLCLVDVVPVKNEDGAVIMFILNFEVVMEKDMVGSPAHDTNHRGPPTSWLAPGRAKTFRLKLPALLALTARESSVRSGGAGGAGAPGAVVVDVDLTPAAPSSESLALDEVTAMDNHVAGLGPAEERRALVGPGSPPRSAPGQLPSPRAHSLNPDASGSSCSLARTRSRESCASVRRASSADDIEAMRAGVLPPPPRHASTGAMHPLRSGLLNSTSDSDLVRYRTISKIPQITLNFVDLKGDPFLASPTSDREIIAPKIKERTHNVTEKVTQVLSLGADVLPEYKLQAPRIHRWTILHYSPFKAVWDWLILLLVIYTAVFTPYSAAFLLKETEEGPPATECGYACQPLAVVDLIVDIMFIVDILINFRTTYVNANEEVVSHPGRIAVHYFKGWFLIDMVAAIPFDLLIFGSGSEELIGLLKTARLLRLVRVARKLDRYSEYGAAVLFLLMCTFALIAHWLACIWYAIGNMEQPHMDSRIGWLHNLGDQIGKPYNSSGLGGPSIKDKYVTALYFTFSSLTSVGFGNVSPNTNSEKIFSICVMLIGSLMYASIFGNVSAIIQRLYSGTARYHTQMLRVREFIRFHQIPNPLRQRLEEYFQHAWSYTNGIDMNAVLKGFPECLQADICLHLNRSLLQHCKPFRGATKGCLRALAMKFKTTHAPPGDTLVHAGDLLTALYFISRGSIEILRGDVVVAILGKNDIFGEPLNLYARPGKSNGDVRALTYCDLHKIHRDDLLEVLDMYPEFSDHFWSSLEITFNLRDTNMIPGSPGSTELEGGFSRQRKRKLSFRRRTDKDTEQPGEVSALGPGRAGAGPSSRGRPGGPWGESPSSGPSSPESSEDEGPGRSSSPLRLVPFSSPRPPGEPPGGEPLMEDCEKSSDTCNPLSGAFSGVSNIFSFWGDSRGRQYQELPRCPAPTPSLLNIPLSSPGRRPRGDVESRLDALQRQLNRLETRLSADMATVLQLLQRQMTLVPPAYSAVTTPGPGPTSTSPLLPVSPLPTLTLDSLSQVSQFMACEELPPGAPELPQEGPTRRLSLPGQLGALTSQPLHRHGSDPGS
Cytochrome P450 2C9 (Homo sapiens), sequence (P11712 whole entry, looked up): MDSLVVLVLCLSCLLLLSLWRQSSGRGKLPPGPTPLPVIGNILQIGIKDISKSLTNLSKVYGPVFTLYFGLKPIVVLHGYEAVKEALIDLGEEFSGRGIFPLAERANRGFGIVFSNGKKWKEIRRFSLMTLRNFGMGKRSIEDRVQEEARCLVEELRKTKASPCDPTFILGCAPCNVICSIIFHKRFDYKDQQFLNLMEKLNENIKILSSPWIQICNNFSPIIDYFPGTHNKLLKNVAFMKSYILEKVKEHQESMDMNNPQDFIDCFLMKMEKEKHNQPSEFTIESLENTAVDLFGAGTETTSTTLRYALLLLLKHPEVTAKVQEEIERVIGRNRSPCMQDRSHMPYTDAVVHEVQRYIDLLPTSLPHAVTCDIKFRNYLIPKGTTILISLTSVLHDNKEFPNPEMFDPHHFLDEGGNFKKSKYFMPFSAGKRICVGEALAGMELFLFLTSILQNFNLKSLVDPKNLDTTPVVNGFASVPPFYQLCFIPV
Cytochrome P450 2C19 (Homo sapiens), sequence (P33261 whole entry, looked up): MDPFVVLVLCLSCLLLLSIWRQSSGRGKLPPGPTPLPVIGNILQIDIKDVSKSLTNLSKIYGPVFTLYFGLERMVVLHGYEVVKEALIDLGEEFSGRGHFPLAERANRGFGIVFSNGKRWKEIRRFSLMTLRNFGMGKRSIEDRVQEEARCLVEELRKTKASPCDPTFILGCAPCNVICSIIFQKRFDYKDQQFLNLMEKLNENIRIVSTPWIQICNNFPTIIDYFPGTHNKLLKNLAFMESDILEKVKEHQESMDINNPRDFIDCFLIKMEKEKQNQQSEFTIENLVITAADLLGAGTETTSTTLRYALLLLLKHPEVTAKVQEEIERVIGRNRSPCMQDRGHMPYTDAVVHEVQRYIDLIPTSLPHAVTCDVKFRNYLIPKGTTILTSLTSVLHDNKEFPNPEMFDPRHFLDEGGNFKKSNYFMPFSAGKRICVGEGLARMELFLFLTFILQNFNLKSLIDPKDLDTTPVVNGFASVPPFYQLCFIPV
Cytochrome P450 3A4 (Homo sapiens), sequence (P08684 whole entry, looked up): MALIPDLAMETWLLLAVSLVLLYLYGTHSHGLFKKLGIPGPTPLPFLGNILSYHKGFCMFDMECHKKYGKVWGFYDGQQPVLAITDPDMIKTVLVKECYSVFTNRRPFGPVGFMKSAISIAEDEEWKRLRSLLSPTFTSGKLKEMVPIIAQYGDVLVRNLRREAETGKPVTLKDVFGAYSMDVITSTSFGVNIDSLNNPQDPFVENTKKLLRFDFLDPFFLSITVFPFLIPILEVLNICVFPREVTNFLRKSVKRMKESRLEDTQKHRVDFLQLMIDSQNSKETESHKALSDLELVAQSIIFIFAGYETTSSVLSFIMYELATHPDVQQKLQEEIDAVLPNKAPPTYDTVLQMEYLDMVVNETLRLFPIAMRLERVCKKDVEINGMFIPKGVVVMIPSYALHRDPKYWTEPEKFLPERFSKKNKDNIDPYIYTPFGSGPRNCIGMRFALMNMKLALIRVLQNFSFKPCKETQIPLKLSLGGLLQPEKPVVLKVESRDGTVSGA
Nuclear receptor subfamily 1 group I member 2 (Homo sapiens), sequence (O75469 whole entry, looked up): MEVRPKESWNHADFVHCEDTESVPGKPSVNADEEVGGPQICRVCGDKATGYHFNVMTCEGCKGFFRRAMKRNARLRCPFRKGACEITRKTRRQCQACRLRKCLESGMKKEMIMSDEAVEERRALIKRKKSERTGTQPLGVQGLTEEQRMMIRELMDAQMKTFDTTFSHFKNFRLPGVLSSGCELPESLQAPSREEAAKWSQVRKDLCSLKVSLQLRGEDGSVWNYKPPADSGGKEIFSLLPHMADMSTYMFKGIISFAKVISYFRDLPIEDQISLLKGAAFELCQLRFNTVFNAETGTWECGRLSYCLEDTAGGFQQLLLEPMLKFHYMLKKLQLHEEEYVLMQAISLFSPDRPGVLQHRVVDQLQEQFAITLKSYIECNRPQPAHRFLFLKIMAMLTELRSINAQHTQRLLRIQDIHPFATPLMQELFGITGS
Nuclear receptor subfamily 1 group I member 2 (Rattus norvegicus), sequence (Q9R1A7 whole entry, looked up): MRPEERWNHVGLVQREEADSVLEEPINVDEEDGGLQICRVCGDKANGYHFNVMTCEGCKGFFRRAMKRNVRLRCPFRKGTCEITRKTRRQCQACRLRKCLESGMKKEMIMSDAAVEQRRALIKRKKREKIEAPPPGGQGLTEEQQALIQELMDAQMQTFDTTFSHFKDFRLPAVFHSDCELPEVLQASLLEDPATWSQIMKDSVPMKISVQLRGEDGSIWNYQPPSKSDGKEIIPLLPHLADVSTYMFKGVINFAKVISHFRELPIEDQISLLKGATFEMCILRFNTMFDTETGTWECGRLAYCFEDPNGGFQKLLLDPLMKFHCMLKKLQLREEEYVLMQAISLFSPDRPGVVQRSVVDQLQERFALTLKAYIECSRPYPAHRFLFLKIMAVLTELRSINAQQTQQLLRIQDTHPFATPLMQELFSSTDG
Cytochrome P450 1A2 (Homo sapiens), sequence (P05177 whole entry, looked up): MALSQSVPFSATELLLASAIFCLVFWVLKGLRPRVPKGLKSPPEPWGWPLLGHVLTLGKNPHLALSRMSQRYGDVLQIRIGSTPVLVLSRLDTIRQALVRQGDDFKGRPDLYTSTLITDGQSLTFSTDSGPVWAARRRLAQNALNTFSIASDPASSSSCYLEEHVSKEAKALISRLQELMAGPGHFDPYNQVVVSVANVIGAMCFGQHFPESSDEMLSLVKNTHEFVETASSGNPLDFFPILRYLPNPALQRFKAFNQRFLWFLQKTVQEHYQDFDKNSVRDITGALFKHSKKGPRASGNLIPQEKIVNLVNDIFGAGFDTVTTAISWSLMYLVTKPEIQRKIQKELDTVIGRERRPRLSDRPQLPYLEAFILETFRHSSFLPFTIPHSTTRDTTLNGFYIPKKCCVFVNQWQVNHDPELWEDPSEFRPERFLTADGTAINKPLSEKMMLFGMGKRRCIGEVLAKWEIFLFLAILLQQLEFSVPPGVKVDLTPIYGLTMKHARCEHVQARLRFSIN

Take `O=C(Nc1ccccc1SSc1ccccc1NC(=O)c1ccccc1)c1ccccc1`: the Potency result in experiment [1], in [3], in [5] and in experiment [9] was “inactive” in each case. Moreover, the Potency in experiment [2] is 24.5 µM (active) and 27.3 µM (active); in [4] it was 48.8 µM (active) and 30.6 µM (active); in [6] it was 3.19 µM (active) and 2.52 µM (active); in experiment [7] it was 505 nM (active) and 564 nM (active); in experiment [8], 8.01 µM (active) and 8.94 µM (active); in experiment [10], 2.01 µM (active) and 5.03 µM (active).

With `NC12CC3CC(CC(C3)C1)C2`, the Potency result in [1], in experiment [2], in experiment [3], in experiment [11] and in [9] was “inactive” throughout.

Take `CCN1CCCC1CNC(=O)c1cc(S(=O)(=O)CC)c(N)cc1OC` (centres undefined): the Potency entry in [1], in [2], in experiment [3], in [11], in experiment [6] and in [7] was “inactive” throughout. Further, the Potency result in [8] and in [10] was “inactive” throughout. Also, the Potency in experiment [5] is 9.77 µM (active).

For the compound `Oc1c(Cl)cc(Cl)c(Cl)c1Cc1c(O)c(Cl)cc(Cl)c1Cl`, the Potency entry in experiment [1], in [3], in experiment [5], in [8], in [9] and in [10] was “inactive” in each case. Further, the Potency is 6.09 µM (active) and 15.4 µM (active) and 8.41 µM (active) in experiment [2]; 70.8 µM (active) and 79.6 µM (active) and inactive in experiment [6]; 2 µM (active) and 3.56 µM (active) and 1.74 µM (active) in experiment [7]. Besides, the max activation in experiment [12] was -22.6% (inactive).

As to `Cc1ccc(-c2cc(C(F)(F)F)nn2-c2ccc(S(N)(=O)=O)cc2)cc1`, the Potency was 54.3 µM (active) in [1]; 48.4 µM (active) and 61.1 µM (active) in [2]; 60.9 µM (active) and 61.1 µM (active) and inactive in [11]; 10.8 µM (active) and 5.45 µM (active) and 13.3 µM (active) in experiment [4]; 14.1 µM (active) in [13]; 998 nM (active) and 35.6 µM (active) and 15.5 µM (active) in experiment [5]. Moreover, the Potency in experiment [6] is 28.1 µM (active) and 50.2 µM (active); in [7] it was 12.6 µM (active) and 11.2 µM (active) and 8.71 µM (active). Besides, the max activation in experiment [12] is 0.916% (inactive). Besides, the Potency entry in experiment [8] is “inactive”.

Take `Cc1cccc2n[nH]nc12`: the Potency result in experiment [1], in experiment [2], in experiment [3], in [11], in experiment [5] and in [6] was “inactive” each time. The Potency entry in experiment [7], in [9] and in experiment [10] was “inactive” each time.

For `O=C(O)CP(=O)(O)O`, the Potency entry in [1], in experiment [2], in experiment [3], in [11], in [5] and in experiment [6] was “inactive” in each case. Also, the Potency result in experiment [7], in experiment [9] and in experiment [10] was “inactive” throughout.

`CNCCC(Oc1ccc(C(F)(F)F)cc1)c1ccccc1` (centres undefined): the Potency is 26.9 µM (active) in experiment [1]; 67.7 µM (active) and 29.8 µM (active) in experiment [2]; 60.3 µM (active) in [11].

For the compound `CCCCCCC(O)CCCCCCCCCCC(=O)O` (centres undefined), the Potency result in experiment [1], in experiment [2], in [3], in experiment [11], in experiment [5] and in experiment [6] was “inactive” in each case. For the same compound, the Potency result in [7], in [8], in experiment [9] and in experiment [10] was “inactive” each time.

Consider `CC(C)CCOCc1ccccc1`, for which the Potency result in experiment [1], in [2], in [3], in experiment [11], in experiment [5] and in [6] was “inactive” in each case. The Potency result in experiment [7], in [9] and in experiment [10] was “inactive” each time.

As for `Oc1c(Cl)cc(Cl)cc1Sc1cc(Cl)cc(Cl)c1O`, the Potency entry in experiment [1], in experiment [3], in experiment [5], in [9] and in experiment [10] was “inactive” throughout. Also, the Potency in experiment [2] was 15.4 µM (active) and 62.1 µM (active) and 17.2 µM (active); in [11], 15.4 µM (active); in experiment [6], 71.2 µM (active) and 79.6 µM (active) and inactive; in [8], 72.2 µM (active) and inactive.

Regarding `CCn1cc(C(=O)O)c(=O)c2cc(F)c(N3CCNC(C)C3)c(F)c21` (centres undefined), the Potency result in experiment [1], in experiment [2], in [11], in experiment [4], in experiment [13] and in experiment [14] was “inactive” in each case. Moreover, the Potency entry in [5], in experiment [7], in experiment [8] and in [10] was “inactive” in each case. For the same compound, the max activation in experiment [12] is -0.533% (inactive).

For `CC(=O)CC(=O)Nc1ccc2[nH]c(=O)[nH]c2c1`, the Potency entry in [1], in experiment [2], in experiment [3], in experiment [4], in experiment [5] and in [6] was “inactive” throughout. Besides, the Potency result in experiment [9] and in [10] was “inactive” throughout. The Potency in experiment [8] was 39.9 µM (active).

With `Clc1ccc2c(c1)C(N1CCNCC1)=Nc1ccccc1O2`, the Potency result in [1], in experiment [2], in [3] and in experiment [11] was “inactive” in each case. Moreover, the Potency in experiment [5] is 3.99 µM (active) and 3.09 µM (active); in experiment [6], 63.3 µM (active) and inactive; in experiment [7], 17.8 µM (active) and inactive; in experiment [9], 43.6 µM (active) and 19 µM (active); in [10] it was 7.96 µM (active) and 4.9 µM (active).

On to `CNC1(C)C2CCC(C2)C1(C)C` (centres undefined), for which the Potency entry in experiment [1], in experiment [2], in experiment [3], in [11], in experiment [5] and in experiment [7] was “inactive” in each case. Also, the Potency result in experiment [8], in experiment [9] and in experiment [10] was “inactive” in each case.

Consider `CC(C)CCCCCCc1ccc(O)cc1`, for which the Potency in experiment [1] was 55.4 µM (active) and 68.6 µM (active); in experiment [2], 44 µM (active) and 61.1 µM (active); in [11], 55.4 µM (active); in experiment [4], 22.1 µM (active) and 9.69 µM (active); in [14], 28.2 µM (active); in experiment [5] it was 40.6 µM (active) and inactive. In addition, the Potency was 3.62 µM (active) and 4.48 µM (active) in [6]; 9.1 µM (active) and 12.6 µM (active) in [7]; 28.8 µM (active) in experiment [8]; 39.6 µM (active) in experiment [9]; 16.2 µM (active) in [10]. Further, the max activation in experiment [12] was -6.01% (inactive). In experiment [13], the Potency result was “inactive”.
